HCV inhibitor: inhibitors of hepatitis C virus infection | hit rate 3.4% among 340,000 | AID 651820 | Huh7.5.1 HCVcc-Cre infection, luciferase reporter, 44 h | Potency, µM (top dose mostly 41.8 µM), for the others: top-dose activity change, negative = inhibition, hits mostly inhibitors; active = well fitted inhibition curve with a large enough effect; inconclusive = small, poorly fitted or top-dose-only effect, or another doubt; inactive = no such curve, though single readings can be large or run the other way; note: potency is the fitted concentration of half-maximal effect
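Antiviral activity was scored by luciferase reporter output from cells infected with HCVcc-Cre (~0.5 moi) in presence of compound, 44 h infection period, cells seeded 1,000/well 4 h prior.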
VACV mCherry inh: vaccinia inhibition (mCherry reporter). Vaccinia virus mCherry reporter infection, fluorescence. Potency, µM (series often up to 36.5 µM), inactives show at the top dose activity change, negative = inhibition, hits mostly inhibitors. hit rate 0.63% among 310,000. AID 720579; calls by dose curve; tested in A549 cells; note: potency is the fitted concentration of half-maximal effect; nearly all actives have a fitted effect of over 35% in size
HCMV antiviral: blocks human cytomegalovirus replication | hit rate 4.5% among 410,000 | AID 1259415 | activity change, negative = inhibition, % at 57.5 µM | HFF cells, HCMV-luciferase reporter, 72 h; stronger effect = lower value; in the data active = activity change below about -60%; inconclusive = no clear call, values can overlap the other calls; inactive = above about -39%
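Inhibition of viral replication was scored as loss of reporter luminescence in HFFs infected with HCMV-luciferase (MOI 1 PFU/cell) for 72 h; compounds tested at 2 doses, normalized to buffer and Salinomycin controls.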
FMDV inh: blocks foot and mouth disease virus. FMDV antiviral cell-based qHTS. Potency, µM (doses to about 57.9 µM), without a hit: at the highest dose activity change, negative = inhibition, actives largely listed as inhibitors. hit rate 1.2% among 410,000. AID 1159524; calls by dose curve; tested in HEK293T cells; note: read-out not given here; potency is the fitted concentration of half-maximal effect; nearly all actives have a fitted effect of over 45% in size
VACV Venus inh: vaccinia inhibition (Venus reporter); Vaccinia virus Venus reporter expression, fluorescence; Potency, µM (series often up to 36.5 µM), without a hit: at the top dose activity change, negative = inhibition, usual class: inhibitors; hit rate 0.46% among 330,000; calls by dose curve; tested in A549 cells; note: potency is the fitted concentration of half-maximal effect; nearly all actives have a fitted effect of over 30% in size
Starred values were filed as active, the others as inactive; [ ] = dose if it differs, or a comment. The list is not random: actives were taken first. Their share in the collection is about 7.3%. % is set by controls: 0 for no effect and ±100 for the full control effect.

Results for C=CCCC1CN(CCCC)S(=O)(=O)c2c(F)cccc2O1 (centres undefined) ?
HCV inhibitor: -8%; VACV mCherry inh: inactive; HCMV antiviral: inconclusive; FMDV inh: 0%; VACV Venus inh: -16%

Results for CN(Cc1nc2ccccc2c(=O)[nH]1)C(=O)c1cc(-c2ccc(Br)cc2)nc2ccccc12 ?
HCV inhibitor: -18%; VACV mCherry inh: -4%; HCMV antiviral: -5; FMDV inh: -23%; VACV Venus inh: -19%

How did COc1ccc(C=NNC(=S)Nc2ccc(F)cc2)cc1OC do in these assays?
HCV inhibitor: -6%; VACV mCherry inh: -14%; HCMV antiviral: -61*; FMDV inh: -6%; VACV Venus inh: -19%

How did O=C(O)CCC(=O)NC(c1ccccc1)c1ccccc1 do in these assays?
HCV inhibitor: 18%; VACV mCherry inh: -9%; HCMV antiviral: -17; FMDV inh: -5%; VACV Venus inh: -9%

Results for COc1ccc(CCNC(=O)c2cnn3c2NC(=C2CC2)C=C3C(F)F)cc1OC ?
VACV mCherry inh: -7%; VACV Venus inh: -27%

What do the screens show for `Cc1csc(CNc2ncnc3ccc(-c4ccoc4)cc23)c1`?
HCMV antiviral: -86*; FMDV inh: -29%

How did CCOC(=O)c1sc(NC(=O)c2sccc2C)cc1C do in these assays?
HCV inhibitor: 10µM*; HCMV antiviral: 47; FMDV inh: 38%

Results for Cc1ccnc2c1ccc1c(C)ccnc12 ?
HCV inhibitor: 5.6µM*; FMDV inh: -3%

How did COc1cc(OC)cc(-c2c(-c3cccs3)c3cc(-c4ccc(OC)c(OC)c4)ccc3n2C)c1 do in these assays?
HCV inhibitor: inconclusive; VACV mCherry inh: inactive; HCMV antiviral: -32; FMDV inh: -6%; VACV Venus inh: -8%

Results for CSc1ncnc2c1ncn2CCCNC1CCN(Cc2ccccc2)CC1 ?
VACV mCherry inh: -8%; HCMV antiviral: -22; FMDV inh: -29%; VACV Venus inh: -12%

What do the screens show for `Cc1oc2ccc(O)c(CN3CCOCC3)c2c1C(=O)c1ccc(Cl)cc1`?
HCV inhibitor: inconclusive; HCMV antiviral: -35; FMDV inh: inconclusive

How did CC1(C)CC(=O)/C(=C\c2cccc([N+](=O)[O-])c2)C(C)(C)N1 do in these assays?
HCV inhibitor: 10%; VACV mCherry inh: inconclusive; HCMV antiviral: -86*; FMDV inh: inconclusive; VACV Venus inh: -19%

How did COc1ccc(S(=O)(=O)c2c(Nc3ccc(C)cc3)sc(C(=O)c3ccc4c(c3)OCO4)c2N)cc1 do in these assays?
VACV mCherry inh: 1%; HCMV antiviral: 0; FMDV inh: -7%; VACV Venus inh: -4%

Results for O=C(Nc1cccc(C(=O)N2CCCC2)c1)C1CCC1 ?
HCV inhibitor: 0.56µM*; VACV mCherry inh: -14%; HCMV antiviral: -22; FMDV inh: -6%; VACV Venus inh: -6%

Results for O=C(Nc1ccc(C(=O)N2CCOCC2)cc1)c1cc(-c2cccnc2)nc2ccc(Cl)cc12 ?
HCV inhibitor: 7.9µM*; VACV mCherry inh: -6%; HCMV antiviral: -69*; FMDV inh: inconclusive; VACV Venus inh: -14%

What do the screens show for `Cc1csc(CNc2ncnc3ccc(-c4ccc5c(c4)OCO5)cc23)c1`?
HCMV antiviral: -69*; FMDV inh: inconclusive

What do the screens show for `CCNC(=O)C1CCCN(C(=O)c2cc(F)cc(F)c2)CC1` (centres undefined)?
VACV mCherry inh: inactive; HCMV antiviral: -93*; FMDV inh: -14%; VACV Venus inh: 3%

What do the screens show for `CCc1ccccc1NC(=O)CSc1nnc(-c2cc(OC)c(OC)c(OC)c2)o1`?
VACV mCherry inh: -19%; HCMV antiviral: 11; FMDV inh: -25%; VACV Venus inh: -14%

What do the screens show for `Nc1ccccc1C(=O)NC(=O)Nc1ccc(Oc2ncc(Br)cn2)c(Cl)c1`?
HCV inhibitor: -9%; VACV mCherry inh: -12%; HCMV antiviral: -87*; FMDV inh: -18%; VACV Venus inh: inconclusive

How did COc1ccccc1C(CCNCc1ccc(N(C)C)cc1)c1ccc(OC(C)C)cc1 (centres undefined) do in these assays?
HCV inhibitor: inconclusive; HCMV antiviral: -101*; FMDV inh: inconclusive

Results for COC(=O)c1cc(NC(=O)C2CC2)cc(C(=O)OC)c1 ?
HCV inhibitor: inconclusive; HCMV antiviral: 59; FMDV inh: 20%

How did N#Cc1cccc(NC(=O)CSc2nc3c(cc2C#N)N2CCC3CC2)c1 do in these assays?
VACV mCherry inh: -23%; HCMV antiviral: -83*; FMDV inh: 40%; VACV Venus inh: -17%

What do the screens show for `COc1cc2oc(=O)c3c4c(cc5ccc(c1CCN(C)C)c2c53)OCO4`?
FMDV inh: -6%

How did CCOC(=O)CN1CC(C)(C)N(CC(=O)OCC)CC1(C)C do in these assays?
HCV inhibitor: 14%; VACV mCherry inh: inactive; HCMV antiviral: -39; FMDV inh: -20%; VACV Venus inh: -13%

What do the screens show for `Cc1[nH]c2ccccc2c1CC(=O)Nc1ccc(Nc2cccnc2)c(-c2cc(F)cc(F)c2)c1`?
HCMV antiviral: -11

How did O=C(CCc1nc2ccccc2s1)N1CCOc2ccc(CN3CCc4sccc4C3)cc2C1 do in these assays?
VACV mCherry inh: -16%; FMDV inh: 2%; VACV Venus inh: 0%

What do the screens show for `COc1ccc(C(=O)COC(=O)CN2C(=O)C3C4CCC(C4)C3C2=O)cc1` (centres undefined)?
HCV inhibitor: 14%; VACV mCherry inh: -1%; HCMV antiviral: -36; FMDV inh: 4%; VACV Venus inh: -4%

Results for Cc1onc(-c2ccccc2)c1C(=O)NC(=S)NNC(=O)c1ccc(O)cc1 ?
HCV inhibitor: inconclusive; VACV mCherry inh: -18%; HCMV antiviral: 6; FMDV inh: inconclusive; VACV Venus inh: -22%

How did CC(C)NC(=O)N1CCC2(CC1)CCN(C(=O)c1cc(C(F)(F)F)cc(C(F)(F)F)c1)CC2 do in these assays?
FMDV inh: -16%

Results for COc1ccc2c(c1)c1c(c(=O)n(Cc3ccccc3)c(=O)n1Cc1cccc(Cl)c1)n2C ?
VACV mCherry inh: -19%; HCMV antiviral: -18; FMDV inh: -19%; VACV Venus inh: -10%
